From PubChem BioAssay (EPA / NIEHS)
Calls of active or inactive are those of the source. The calls were made as follows: active = hit-call score of the fitted dose curve at least 0.9, where 1 is the maximum; inactive = score below 0.9.

Test: ATG_ISRE_CIS: Attagene CIS-FACTORIAL HepG2 Assay for human Interferon Regulatory Factor 1 (IRF1) binding to an Interferon-Stimulated Response Element (ISRE) (AID 2282948)
Settings: HepG2 ISRE cis-reporter (Attagene), mRNA transcription readout; actives raise or lower the signal
Outline: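 Transfected HepG2 (multiple reporter transcription units, cis elements) dosed 24 h. RNA → oligo(dT) RT → PCR → 6-FAM primer extension → HpaI → CE. DMSO = negative control/baseline.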

outcome, inactive:
COCCOC(=O)c1ccccc1C(=O)OCCOC
ON=C1CCCCC1
Nc1ccc(NCCO)c([N+](=O)[O-])c1
C=C(C)[C@H]1CC=C(C)C(=O)C1
CCCCSCCCC
N#Cc1ccc(CC(=O)c2cccc(C(F)(F)F)c2)cc1
NCCNc1cccc2ccccc12
C=C(C)[C@@H]1CC=C(C)C(=O)C1
CC1=NN(c2ccc(S(=O)(=O)O)cc2)C(=O)C1
O=Cc1ccccc1S(=O)(=O)O
CC1(C)CCC[C@]2(C)[C@H]3CCO[C@]3(C)CC[C@@H]12
C=CCOC(=O)CCCCCC
Cc1ccc2c(c1)C(=O)OC2=O
CC(C)(N=C=O)c1cccc(C(C)(C)N=C=O)c1
CCCC(=O)OC(C)(C)Cc1ccccc1
CCOc1ccc(NC(=O)CC(C)=O)cc1
C=CCCC(=O)/C=C/C1C(C)=CCCC1(C)C (stereo not drawn)
CCCCCCC(CO)CCCC (stereo not drawn)
CCCSc1ccc2nc(NC(=O)OC)[nH]c2c1
CCCC(=O)c1ccccc1
C=C(C)C1CC=C(C)C(=O)C1 (stereo not drawn)
CN1CCOCC1
C#CC(C)(O)CC(C)C (stereo not drawn)
Cc1occc(=O)c1OC(=O)C(C)C
N[C@@H](Cc1cc(I)c(Oc2cc(I)c(O)c(I)c2)c(I)c1)C(=O)O
C=CCCCCCCCCCC
C=C[Si]1(C)O[Si](C)(C=C)O[Si](C)(C=C)O[Si](C)(C=C)O1 (stereo not drawn)
CC1=CC[C@@]23C[C@@H]1C(C)(C)[C@@H]2CC[C@H]3C
Cc1ccc(-c2ccccc2)cc1

AC50, active:
CCOC(=O)C1OC1c1ccccc1 (stereo not drawn) 33.5 µM
[O-]n1ccccc1=S.[O-]n1ccccc1=S.[Zn+2] 1.07 µM

Test: ATG_M_32_CIS: Attagene CIS-FACTORIAL HepG2 Assay for M32 Transcription Factor (Internal Marker) (AID 2282949);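 also: background control marker of the multiplexed CIS panel rather than a real target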
Settings: HepG2 Attagene cis-factorial M32 reporter, mRNA; actives raise or lower the signal
Outline: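 Following 24 h chemical exposure of HepG2 cells transiently expressing cis-promoter reporter constructs, reporter transcript levels were determined by RT-PCR with fluorescent labelling and capillary electrophoresis, then fitted bidirectionally against DMSO.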

outcome, inactive:
COCCOC(=O)c1ccccc1C(=O)OCCOC
ON=C1CCCCC1
COc1ccc(COC(C)=O)cc1
Nc1ccc(NCCO)c([N+](=O)[O-])c1
C=C(C)[C@H]1CC=C(C)C(=O)C1
CCCCSCCCC
N#Cc1ccc(CC(=O)c2cccc(C(F)(F)F)c2)cc1
NCCNc1cccc2ccccc12
C=C(C)[C@@H]1CC=C(C)C(=O)C1
CCOC(=O)C1OC1c1ccccc1 (stereo not drawn)
[O-]n1ccccc1=S.[O-]n1ccccc1=S.[Zn+2]
CC1=NN(c2ccc(S(=O)(=O)O)cc2)C(=O)C1
O=Cc1ccccc1S(=O)(=O)O
CC1(C)CCC[C@]2(C)[C@H]3CCO[C@]3(C)CC[C@@H]12
C=CCOC(=O)CCCCCC
C[Si](C)(C)O[Si](C)(C)C
Cc1ccc2c(c1)C(=O)OC2=O
CC(C)(N=C=O)c1cccc(C(C)(C)N=C=O)c1
CCCC(=O)OC(C)(C)Cc1ccccc1
CCOc1ccc(NC(=O)CC(C)=O)cc1
C=CCCC(=O)/C=C/C1C(C)=CCCC1(C)C (stereo not drawn)
CCCCCCC(CO)CCCC (stereo not drawn)
CC(C)C(OC(=O)c1ccccc1)C(C)(C)COC(=O)c1ccccc1 (stereo not drawn)
CCCSc1ccc2nc(NC(=O)OC)[nH]c2c1
CCCC(=O)c1ccccc1
C=C(C)C1CC=C(C)C(=O)C1 (stereo not drawn)
C#CC(C)(O)CC(C)C (stereo not drawn)
CCOC(=O)C(C#N)=C(c1ccccc1)c1ccccc1
CCC(C)=O
Cc1occc(=O)c1OC(=O)C(C)C
O=C(O)CCCCCCCCC(=O)O
N[C@@H](Cc1cc(I)c(Oc2cc(I)c(O)c(I)c2)c(I)c1)C(=O)O
C=CCCCCCCCCCC
C=C[Si]1(C)O[Si](C)(C=C)O[Si](C)(C=C)O[Si](C)(C=C)O1 (stereo not drawn)
CC1=CC[C@@]23C[C@@H]1C(C)(C)[C@@H]2CC[C@H]3C
Cc1ccc(-c2ccccc2)cc1
CCC1(C)NC(=O)NC1=O (stereo not drawn)

AC50, active:
CN1CCOCC1 100 µM

Test: ATG_M_06_CIS: Attagene CIS-FACTORIAL HepG2 Assay for M06 Transcription Factor (Internal Marker) (AID 2282950)
Settings: HepG2 Attagene CIS-FACTORIAL M06 internal marker reporter; actives raise or lower the signal
Outline: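 Serves as a background control readout. Transfected HepG2 exposed to compounds for 24 h, then reporter transcripts quantified by fluorescent RT-PCR and capillary electrophoresis. Both directions fitted against DMSO baseline.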

outcome, inactive:
COCCOC(=O)c1ccccc1C(=O)OCCOC
ON=C1CCCCC1
COc1ccc(COC(C)=O)cc1
Nc1ccc(NCCO)c([N+](=O)[O-])c1
C=C(C)[C@H]1CC=C(C)C(=O)C1
CCCCSCCCC
N#Cc1ccc(CC(=O)c2cccc(C(F)(F)F)c2)cc1
NCCNc1cccc2ccccc12
C=C(C)[C@@H]1CC=C(C)C(=O)C1
CCOC(=O)C1OC1c1ccccc1 (stereo not drawn)
[O-]n1ccccc1=S.[O-]n1ccccc1=S.[Zn+2]
CC1=NN(c2ccc(S(=O)(=O)O)cc2)C(=O)C1
O=Cc1ccccc1S(=O)(=O)O
CC1(C)CCC[C@]2(C)[C@H]3CCO[C@]3(C)CC[C@@H]12
C=CCOC(=O)CCCCCC
C[Si](C)(C)O[Si](C)(C)C
C1=CC2C3C=CC(C3)C2C1 (stereo not drawn)
Cc1ccc2c(c1)C(=O)OC2=O
CC(C)(N=C=O)c1cccc(C(C)(C)N=C=O)c1
CCCC(=O)OC(C)(C)Cc1ccccc1
CCOc1ccc(NC(=O)CC(C)=O)cc1
C=CCCC(=O)/C=C/C1C(C)=CCCC1(C)C (stereo not drawn)
CCCCCCC(CO)CCCC (stereo not drawn)
CC(C)C(OC(=O)c1ccccc1)C(C)(C)COC(=O)c1ccccc1 (stereo not drawn)
CCCSc1ccc2nc(NC(=O)OC)[nH]c2c1
CCCC(=O)c1ccccc1
C=C(C)C1CC=C(C)C(=O)C1 (stereo not drawn)
CN1CCOCC1
C#CC(C)(O)CC(C)C (stereo not drawn)
CCOC(=O)C(C#N)=C(c1ccccc1)c1ccccc1
CCC(C)=O
Cc1occc(=O)c1OC(=O)C(C)C
O=C(O)CCCCCCCCC(=O)O
N[C@@H](Cc1cc(I)c(Oc2cc(I)c(O)c(I)c2)c(I)c1)C(=O)O
C=CCCCCCCCCCC
C=C[Si]1(C)O[Si](C)(C=C)O[Si](C)(C=C)O[Si](C)(C=C)O1 (stereo not drawn)
CC1=CC[C@@]23C[C@@H]1C(C)(C)[C@@H]2CC[C@H]3C
Cc1ccc(-c2ccccc2)cc1
CCC1(C)NC(=O)NC1=O (stereo not drawn)
